# Source: PubChem BioAssay AID1851 (National Center for Advancing Translational Sciences (NCATS), 2009)
# Out of some 16,000 compounds screened, about 5,100 (32%) were called active. Roughly 25% stayed inconclusive and do not appear here. The call rests on the fitted dose curve; in most records, active means well fitted curve in the direction sought with a large enough effect; inconclusive means small, poorly fitted or top-dose-only effect, or effect the other way; inactive means no such curve, though single readings can be large or run the other way. The list shows a part of the results.
# Target: Cytochrome P450 3A4 (Homo sapiens) (UniProt P08684)
# Sequence (P08684 whole entry, looked up): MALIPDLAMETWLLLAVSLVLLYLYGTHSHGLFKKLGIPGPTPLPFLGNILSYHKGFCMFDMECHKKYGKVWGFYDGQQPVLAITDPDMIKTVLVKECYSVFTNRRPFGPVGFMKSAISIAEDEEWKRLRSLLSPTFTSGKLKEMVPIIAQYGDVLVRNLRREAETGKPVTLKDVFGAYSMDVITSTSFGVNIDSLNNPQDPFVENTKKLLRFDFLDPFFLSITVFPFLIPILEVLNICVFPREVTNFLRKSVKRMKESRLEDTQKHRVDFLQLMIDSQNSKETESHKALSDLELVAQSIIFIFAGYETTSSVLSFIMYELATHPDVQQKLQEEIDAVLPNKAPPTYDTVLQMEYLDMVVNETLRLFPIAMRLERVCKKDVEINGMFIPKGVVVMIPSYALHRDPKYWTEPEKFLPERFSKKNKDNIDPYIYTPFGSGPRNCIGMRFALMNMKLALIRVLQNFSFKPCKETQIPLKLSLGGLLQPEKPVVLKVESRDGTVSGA
# Experiment: Cytochrome panel assay with activity outcomes
# Conditions: recombinant CYP, pro-luciferin dealkylation, luminescence, p450-cyp3a4; series mostly up to 57.1 µM
# On the % scale 0 is the no-effect control and ±100 the full control effect.
SMILES,AC50,"activity, negative = inhibition"
CC(=O)c1c(O)c(C)c(-c2ccccc2)n(-c2ccccc2)c1=O,inactive,
CCc1ccccc1NC(=O)CSc1nc(-c2ccccc2)nn1C(=O)c1cccc([N+](=O)[O-])c1,,-8.74% [at 2.29 µM] (inactive)
CN1C(=O)/C(=C\c2ccccc2)Sc2ccc(C(=O)N3CCN(c4ccccn4)CC3)cc21,14.1 µM (active),
C[C@@H]1O[C@H](O[C@@H]2[C@H](C)O[C@H](O[C@@H]3[C@H](C)O[C@H](O[C@H]4CC[C@]5(C)[C@@H](CC[C@@H]6[C@H]5C[C@@H](O)[C@]5(C)[C@@H](C7=CC(=O)OC7)CC[C@]65O)C4)C[C@@H]3O)C[C@@H]2O)C[C@H](O)[C@@H]1O,inactive,
COc1ccc(/C=C(\C#N)C(N)=O)cc1OC,,-6.66% [at 11.4 µM] (inactive)
c1ccc(C[n+]2cccc(-c3cc4ccccc4[nH]3)c2)cc1,,-7.36% [at 11.4 µM] (inactive)
CC1CCN(CCOc2cc(Cl)ccc2Cl)CC1,inactive,
O=C1O[C@H](CN2CCOCC2)CN1/N=C\c1ccc([N+](=O)[O-])o1,inactive,
O=C(C1CCN(S(=O)(=O)c2cccc3cccnc23)CC1)N1CCN(c2ccccn2)CC1,3.55 µM (active),
C/C(CCN1CCc2nc(-c3ccccc3)c(-c3ccccc3)cc2C1)=N\OC[C@@H](O)COCc1ccco1,3.16 µM (active),
CON1C(=O)C(=O)N(OC)C(C)(C)C1C (stereo not given),inactive,
O=C(CCn1nc(-c2ccc(Cl)cc2)ccc1=O)NCc1ccccn1,10 µM (active),
Clc1cccc(Cl)c1NC1=NCCN1,inactive,
O=C(CSc1nc2ccccc2s1)NNC(=S)Nc1ccc(Br)cc1,2.51 µM (active),
Cc1ccc(S(=O)(=O)Nc2nc3ccccc3nc2N2CCc3ccccc3C2)cc1,2.82 µM (active),
CC(C)CN1CC[C@@]2(CCCN(C(=O)c3cc(C(F)(F)F)cc(C(F)(F)F)c3)C2)C1,12.6 µM (active),
Cc1cc(NC(=O)c2ccc(S(=O)(=O)N(C)C)cc2)n(-c2ccccn2)n1,inactive,
O=C(O)[C@@H]1CCCN1,,-4.77% [at 11.4 µM] (inactive)
C[N+](C)(C)CCCCCCCCCC[N+](C)(C)C,,11.2% [at 25.6 µM] (inactive)
COc1ccc(C2=NOC(C(=O)NCCN3CCOCC3)C2)cc1 (stereo not given),inactive,

SMILES,AC50,"activity, negative = inhibition"
O=C(Nc1ccn(Cc2ccccc2F)n1)c1ccc(COc2cc(Cl)ccc2Cl)o1,0.891 µM (active),
CN(C)c1cc[n+](CC(=O)Nc2cc(C(F)(F)F)ccc2Cl)cc1,inactive,
COc1ccc(CCNC(=O)CCN2C(=O)COc3ccc(C)cc32)cc1OC,2.24 µM (active),
O=C1NC(O)=NC1(c1ccccc1)c1ccccc1,inactive,
C=CCNCCCCOc1c(Cl)cc(C)cc1Br,14.1 µM (active),
Cc1noc(C)c1-c1ccc2ncnc(N(C)C)c2c1,inactive,
COC(=O)[C@@]1(Cc2ccc(OC)cc2)[C@H]2c3cc(C(=O)N(C)C)[nH]c3C[C@H]2CN1C(=O)c1ccccc1,1.58 µM (active),
CC(C)On1c(SC(C)C)nc2ccccc2c1=O,,22.8% [at 11.4 µM] (inactive)
OCCN(CCO)c1ncnc2nc[nH]c12,,-5.25% [at 11.4 µM] (inactive)
N#Cc1c(-c2ccc3c(c2)OCO3)ccn2nc(-c3cccc(C(F)(F)F)c3)nc12,inactive,
CC(C)CNC(=O)O,,-6.31% [at 11.4 µM] (inactive)
COC(=O)c1sccc1NC(=O)c1cc(-c2ccc(C)cc2)nc2ccccc12,inactive,
CN(Cc1cc(Cl)cc(Cl)c1O)Cc1c(O)ccc2ccccc12,,-29.5% [at 11.4 µM] (inactive)
COc1ccc(/C(C)=N/NC(=O)c2ccc(N(C)C)cc2)cc1,inactive,
Cc1ccc(S(=O)(=O)CC#CCOC(=O)c2ccc([N+](=O)[O-])cc2)cc1,15.8 µM (active),
Nc1ccc2[nH]cc(CCC(=O)O)c2c1,,-1.6% [at 11.4 µM] (inactive)
Cn1c(=O)n(C)c2cc(/C=N/n3cnnc3)ccc21,,2.58% [at 2.29 µM] (inactive)
COc1ccc(N(C(=O)COc2ccccc2OC)S(=O)(=O)c2ccc(C)cc2)cc1,25.1 µM (active),
CCNCCCNCCCNCCCNCC,inactive,
Nc1nc(Br)c2ccccc2c1-c1ccc(F)cc1,14.1 µM (active),

SMILES,AC50,"activity, negative = inhibition"
COc1ccccc1N1CCN(CCCCNS(=O)(=O)c2cccc3c(N(C)C)cccc23)CC1,2.51 µM (active),
CCS(=O)(=O)N1CCC(C(=O)NCc2cccnc2)CC1,,-2.97% [at 2.29 µM] (inactive)
C/C(=N\OC(=O)NC1CCCCC1)c1sc(-c2ccccc2)nc1C,15.8 µM (active),
S=c1c2[nH]cnc2ncn1CCSc1ncnc2nc[nH]c12,,-9.42% [at 11.4 µM] (inactive)
COC(=O)C1=C(C)NC(C)=C(C(=O)OCCSc2ccccc2)[C@@H]1C,10 µM (active),
COc1ccccc1-c1cncnc1NCc1cccs1,0.398 µM (active),
COc1cccc(-c2ccc3ncnc(NCc4ccc(OC)cc4OC)c3c2)c1,2.51 µM (active),
COC(=O)c1ccc(NC(=O)Cn2nc(-c3ccncc3)nc2SCC(=O)Nc2nccs2)cc1,2 µM (active),
CCSc1nnc(NC(=O)CSc2nc3c(cc2C#N)CCCC3)s1,10 µM (active),
COc1ccc2nc(N3C(=O)CC(Cc4ccc(Cl)cc4)C3=O)sc2c1 (stereo not given),inactive,
CC(C)CNC(=S)N1CCN(C)CC1,inactive,
O=S(=O)(O)[C@@H](CO)c1ccccc1 (tested in a mixture with another compound),,-1.16% [at 11.4 µM] (inactive)
COCC(=O)N1CCC2(CC1)CN(C(=O)Nc1cccc(C#N)c1)C2,inactive,
COCCNc1nc(-c2ccccc2Cl)nc2ccccc12,12.6 µM (active),
Cc1ccc2c(c1)nnn2C1CCN(S(=O)(=O)c2ccc(C(=O)N3C(C)CCCC3C)cc2)CC1 (stereo not given),1.41 µM (active),
Nc1ccc(S(=O)(=O)Nc2ccccn2)cc1,inactive,
Cn1c(C(=O)Nc2ccccc2)cc2sccc21,25.1 µM (active),
COC(=O)[C@H]1C[C@@H]1[C@H](NC(=O)Oc1ccc(F)cc1)c1ccccc1,15.8 µM (active),
CSCC[C@@H]1NC(=O)C/C=C\[C@@H](C)COC(=O)[C@@H](C)COC1=O,,-21.5% [at 11.4 µM] (inactive)
Cc1ccc(C(=O)NCc2ccc(N3CCN(C(=O)OC(C)(C)C)CC3)cc2)cc1,inactive,
